The whole screen tested about 220,000 compounds, of which about 830 (0.38%) were called active. The list is a sample of the results. Entries with a potency or affinity are not part of this list. Values without a mark were called inactive.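 The calls were made as follows: active = compound inhibiting the enzyme by more than half at any dose during confirmatory dose-response retesting; inconclusive = strong single-dose inhibitors picked by rank but not retested; inactive = the rest.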

Chain of Leucine aminopeptidase (Plasmodium falciparum (isolate 3D7)) (Q8IL11 whole entry, looked up): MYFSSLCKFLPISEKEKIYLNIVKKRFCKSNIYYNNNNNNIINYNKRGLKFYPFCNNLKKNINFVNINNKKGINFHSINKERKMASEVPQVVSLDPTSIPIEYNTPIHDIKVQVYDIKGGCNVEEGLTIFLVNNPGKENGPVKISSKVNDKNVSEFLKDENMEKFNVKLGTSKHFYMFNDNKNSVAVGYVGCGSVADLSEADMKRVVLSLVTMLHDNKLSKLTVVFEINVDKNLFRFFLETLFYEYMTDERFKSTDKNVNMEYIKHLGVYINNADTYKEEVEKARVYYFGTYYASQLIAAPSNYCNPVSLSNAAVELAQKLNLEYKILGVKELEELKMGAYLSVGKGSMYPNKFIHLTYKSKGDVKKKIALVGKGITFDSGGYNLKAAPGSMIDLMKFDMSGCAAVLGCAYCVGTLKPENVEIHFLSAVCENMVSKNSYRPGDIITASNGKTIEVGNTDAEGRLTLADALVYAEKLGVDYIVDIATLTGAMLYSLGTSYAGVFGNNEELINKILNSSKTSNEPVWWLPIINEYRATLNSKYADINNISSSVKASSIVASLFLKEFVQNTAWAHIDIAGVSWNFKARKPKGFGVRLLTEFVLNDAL

The test addresses Leucine aminopeptidase (Plasmodium falciparum (isolate 3D7)) (UniProt Q8IL11). The test can be described thus: P. falciparum M17LAP inhibitors, primary screen, biochemical, fluorogenic H-Leu-NHMec substrate, 1536-well (AID 1619).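 Also: plate controls were full reaction with DMSO carrier for no effect and no enzyme background for full effect.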 Particulars: recombinant M17LAP, H-Leu-NHMec fluorogenic kinetic assay; at 30 µM; active compounds read high.
By inhibition is commonly meant the change of the read-out against control, counted positive when it falls. On to `O=C(NNC(=O)C1CC2CCC1C2)c1ccccc1` (configuration not stated), for which the inhibition is 17.8%.
The figure for `O=C(NNC(=S)NC1CCCCC1)c1sc2ccccc2c1Cl` is 13.2%; for `CC(C)(C)c1ccc(/C=C2\Oc3cc(OC(=O)N4CCOCC4)ccc3C2=O)cc1` it is -5.21%; for `CCCC(C)NS(=O)(=O)c1ccc(OC)c(C)c1` (configuration not stated) it is 1.13%.
Then `Cn1c(-c2ccc3ccccc3n2)nc2cnccc21`, with 9.33%; and `CCCNC(=O)C(=O)NCc1ccccn1`, with -4.32%.
Take `Cc1cc(NC(=O)CN2C(=O)NC3(CCCCC3)C2=O)no1`: the inhibition is -14.1%.
The figure for `Cc1ccc(NC(=O)CN2C(=O)NC3(CCC(C)CC3)C2=O)c(Cl)c1` (configuration not stated) is 21%.
Then `Cc1ccc(NC(=O)NC(=O)CN2C(=O)NC3(CCCCCCC3)C2=O)c(C)c1`, with 3.61%; and `COc1ccccc1NC(=O)CN1C(=O)NC2(CCCCCCC2)C1=O`, with -0.01%.
Then `Cc1cc(NC(=O)CN2C(=O)NC3(CCCCCC3)C2=O)no1`, with -1.33%; and `O=C(CN1C(=O)NC2(CCCCC2)C1=O)Nc1ccccc1Cl`, with 30.3%; and `CCCNC(=O)c1cccc(NC(=O)C(C)C)c1`, with -3.07%.
Take `O=C(NC1CCCc2ccccc21)c1cccc(S(=O)(=O)N2CCOCC2)c1` (configuration not stated): the inhibition was 2.84%.
For `Cc1ccc(OCC(=O)Nc2sc3c(c2C#N)CCC3)cc1`, the inhibition was 4.24%.
Then `CCc1onc(C)c1C(=O)Nc1cc(C)ccc1OC`, with 7.34%; and `COc1ccc2c(c1)SCC/C2=C\CN1C(=O)CCC1=O`, with -6.21%; and `Cn1c(NCCc2ccccc2)cc(=O)n(C)c1=O`, with 1.23%.
As to `CCN(CC)C(=O)CSc1nc2ccc(NC(=O)CSc3nnc(N)s3)cc2s1`, the inhibition is 19.7%.
Then `COc1ccc(NC(=O)CSc2n[nH]c(N)n2)c([N+](=O)[O-])c1`, with 56.1%; and `CCN(CC)S(=O)(=O)c1cccc(NC(=O)CSc2nnc(N)s2)c1`, with 2.68%; and `COc1ccc(NC(=O)CSc2nnc(N)s2)c([N+](=O)[O-])c1`, with 8.5%.
Then `Cc1ccc(NC(=O)CSc2nnc(N)s2)c([N+](=O)[O-])c1`, with 26.8%; and `CCc1nc(SCC(=O)Nc2ccc(OC)cc2[N+](=O)[O-])n[nH]1`, with 11.8%.
The figure for `CCCCOC(=O)C(C#N)c1nc2ccccc2nc1N1CCN(Cc2ccc3c(c2)OCO3)CC1` (configuration not stated) is -4.21%; for `C/C(=N\NC(=O)c1ccc(CN2CCOCC2)cc1)c1ccc(NC(=O)c2ccccc2)cc1` it is 4.99%.
`COc1ccc(C2CC(c3ccccc3)=NN2C(=O)COC(=O)CNC(=O)c2ccccc2)cc1` (configuration not stated): the inhibition is -5.9%.

Values taken from PubChem BioAssay AID1619 (SRMLSC, 2009).
